# The sample as a whole holds a higher share of hits than the screen did.
# DT40 TDP1 CPT = qHTS for Inhibitors of human tyrosyl-DNA phosphodiesterase 1 (TDP1): qHTS in cells in presence of CPT | chicken DT40 Tdp1-/-;hTDP1 cells + 20 nM CPT, ATP luminescence, 48 h | Potency, µM (titrated, usually from 46.2 µM), for inactives: at the highest dose activity change, negative = growth inhibition, actives largely listed as inhibitors | actives 12% (n = 420,000) | AID 686979, 2013; further: potency means the concentration at half of the fitted maximal effect; nearly all actives have a fitted effect of over 55% in size
#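 Cell growth measured by CellTiter-Glo luminescence after a minimum 48 h, 37 C compound exposure with 20 nM CPT in Tdp1-knockout DT40 cells stably expressing hTDP1, seeded 400/well; qHTS titration format.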
# 12-LOX inh = Primary qHTS assay for inhibitors of human arachidonate 12S-lipoxygenase (ALOX12): Round 2; Potency, µM (top dose mostly 108 µM), for the others: at the top dose activity change, negative = inhibition, hits mostly inhibitors; actives 1.1% (n = 580,000); Polyunsaturated fatty acid lipoxygenase ALOX12 (Homo sapiens), P18054; purified 12hLO, xylenol orange hydroperoxide absorbance; further: potency means the concentration at half of the fitted maximal effect
# Target sequence (P18054 whole entry, looked up): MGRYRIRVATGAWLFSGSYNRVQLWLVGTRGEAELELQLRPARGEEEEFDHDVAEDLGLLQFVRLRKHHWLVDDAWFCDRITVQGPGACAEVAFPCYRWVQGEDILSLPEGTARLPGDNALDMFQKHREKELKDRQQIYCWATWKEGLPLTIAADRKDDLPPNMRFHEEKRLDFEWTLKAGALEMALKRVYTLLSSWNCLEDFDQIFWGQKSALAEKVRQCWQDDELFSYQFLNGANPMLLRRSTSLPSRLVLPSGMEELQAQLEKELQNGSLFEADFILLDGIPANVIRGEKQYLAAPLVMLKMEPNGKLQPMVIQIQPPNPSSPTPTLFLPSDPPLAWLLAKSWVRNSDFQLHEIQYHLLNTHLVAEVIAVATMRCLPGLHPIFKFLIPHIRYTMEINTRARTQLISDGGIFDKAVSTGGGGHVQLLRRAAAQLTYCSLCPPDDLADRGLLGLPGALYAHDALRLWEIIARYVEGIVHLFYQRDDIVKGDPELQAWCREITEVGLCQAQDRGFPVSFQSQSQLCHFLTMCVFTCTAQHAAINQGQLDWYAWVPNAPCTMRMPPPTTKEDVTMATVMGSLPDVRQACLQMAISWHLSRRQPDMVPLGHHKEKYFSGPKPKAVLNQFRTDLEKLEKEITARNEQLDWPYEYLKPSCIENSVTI
#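 Hydroperoxide product was detected by ferrous iron/xylenol orange as the 573 to 405 nm absorbance ratio. Arachidonic acid at 40 uM (final) was turned over for 30 min at room temperature by 150 nM human 12hLO, pH 7.0 Hepes buffer, after 15 min compound preincubation.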
# HT1080 IDH1KD tx = qHTS for induction of synthetic lethality in tumor cells producing 2HG: qHTS for the HT-1080-IDH1KD cell line. Potency, µM (doses to about 46.1 µM), for the others: at the highest dose activity, negative = toxicity, hits mostly cytotoxic. AID 686971, 2013. actives 2% (n = 360,000). HT-1080 IDH1 knockdown viability, ATP luminescence, 48 h;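 further: potency means the concentration at half of the fitted maximal effect; 0% = DMSO wells and -100% = cell-free medium wells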
#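 IDH1KD HT-1080 cells, 750/well, RPMI + 5% FBS; compound pinned after 2 h settling; 48 h, 37 °C; CellTiter-Glo luminescence; % activity normalised to DMSO and no-cell wells; curves fitted, classed by r2 and efficacy.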
# DT40 TDP1 no CPT = qHTS for Inhibitors of human tyrosyl-DNA phosphodiesterase 1 (TDP1): qHTS in cells in absence of CPT | Potency, µM (titrated, usually from 46.2 µM), for the others: at the highest dose activity change, negative = growth inhibition, hits mostly inhibitors | DT40 Tdp1-/- hTDP1 cells, no CPT, ATP luminescence, 48 h | AID 686978, 2013 | actives 15% (n = 420,000); further: potency means the concentration at half of the fitted maximal effect; nearly all actives have a fitted effect of over 55% in size
#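 Readout: luminescence from CellTiter-Glo after 30 min in the dark at RT. Cells: DT40 Tdp1-/- with stable hTDP1, 400/well. Exposure: compounds alone, ≥48 hr, 37 °C.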
# HT1080-NT tox = qHTS for induction of synthetic lethality in tumor cells producing 2HG: qHTS for the HT-1080-NT fibrosarcoma cell line; HT-1080-NT fibrosarcoma viability, CellTiter-Glo ATP luminescence, 48 h; Potency, µM (titrated, usually from 46.1 µM), without a hit: top-dose activity, negative = less viability, usual class: cytotoxic; actives 1.6% (n = 360,000); AID 686970, 2013;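 further: NT is the 2HG producing partner of a matched IDH1 knockdown line; potency means the concentration at half of the fitted maximal effect; 0% = DMSO-treated cells and -100% = media-only wells without cells; nearly all actives have a fitted effect of over 55% in size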
#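 Compounds were tested in concentration-response format on HT-1080-NT cells for 48 hours at 37 degrees C. Cell viability came from CellTiter-Glo luminescence; curves were classified by r2, response magnitude and activity.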
# IL-1B inflam inh = qHTS for Inhibitors of Inflammasome Signaling: IL-1-beta AlphaLISA Primary Screen. THP-1 LPS/ATP IL-1B secretion, AlphaLISA, 16 h; hits give low values. activity change, % at 57.5 µM. actives 4.7% (n = 360,000). AID 743279, 2014; in the data active means activity change below about -50%; inconclusive means mostly about -30% to -49%
#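 Secreted IL-1B measured by AlphaLISA bead assay after 16 h compound exposure of THP-1 cells; compounds (final up to 57.5 uM) added 1 h before LPS (250 ng/mL) and ATP (1.25 mM) stimulation; lower signal means less secretion.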
# An asterisk follows results filed as active; ? = inconclusive; . = no result given. Unless noted, the call rests on the fitted dose curve; in most records, active means well fitted curve in the direction sought with a large enough effect; inconclusive means small, poorly fitted or top-dose-only effect, or another doubt; inactive means no such curve, though single readings can be large; an effect the other way counts as inactive or inconclusive. Unless noted, on the % scale 0 is the no-effect control and ±100 the full control effect.
SMILES,DT40 TDP1 CPT,12-LOX inh,HT1080 IDH1KD tx,DT40 TDP1 no CPT,HT1080-NT tox,IL-1B inflam inh
C=CCNC(=O)NC(=O)CSc1nc(-c2ccco2)nc2ccccc12,.,-20.5%,.,.,.,.
Cc1cccc(/C=C(/C#N)C(=O)c2c(C)[nH]c3ccccc23)c1,.,13.1%,.,.,.,.
COc1ccc(NC(=O)N2CCc3c(sc4c3CCCC4)C2c2ccccc2OC)cc1 (stereo not drawn),16.4µM*,-17.3%,.,13µM*,.,.
COc1ccc(CNc2ncc(-c3ccc(F)cc3)n2C)c2ccccc12,23.1µM*,?,?,16.4µM*,23.1µM*,-82.1*
O=C(NCc1ccccc1F)c1nc2sccn2c1Br,.,-0.8%,.,.,.,.
CCS(=O)(=O)c1oc(-c2ccc(F)cc2)nc1S(=O)(=O)c1ccccc1,0.259µM*,-13.9%,.,0.581µM*,.,.
CCCCN(CC)CCCNC(=O)Cn1ncc2c3ccccc3n(Cc3ccccc3F)c2c1=O,13µM*,?,.,11.6µM*,.,.
COc1ccc(OCCNC(=O)C2(C)CCN2Cc2ccc(SC)cc2)cc1 (stereo not drawn),?,?,-11.7%,16.4µM*,-24.5%,-9.5
Cc1cccc(NC(=O)Cn2ncc3c4ccccc4n(Cc4ccccc4)c3c2=O)c1C,?,-10.1%,.,23.1µM*,.,.
CCOCCn1c(CN2CCc3ccccc3C2)nc2c1c(=O)n(C)c(=O)n2C,23.1µM*,26.1%,10.6%,10.3µM*,13.3%,60.9
N#Cc1ccc(N2CCC(C(=O)Nc3cccc(S(=O)(=O)N4CCCC4)c3)CC2)nc1,.,-15.9%,.,.,.,.
Cc1cc(C(=O)NCCc2ccccc2)c2cccc(C)c2n1,.,-14.8%,.,.,.,.
Cn1c(=O)[nH]c(=O)c2c1nc(SCCCc1ccccc1)n2Cc1ccccc1,.,-7.4%,.,.,.,.
Cc1ccc(C)c(OCCC(=O)N2CCN(S(=O)(=O)c3cc(C)ccc3C)CC2)c1,?,?,-1.2%,?,-3.9%,-4.2
CCCCc1n[nH]c2c1/C(=N/O)CC(c1ccccc1)C2 (stereo not drawn),?,1.7%,?,?,?,-58.5*
CCOC(=O)N1CCN(C(=O)CN(c2cccc(Cl)c2C)S(=O)(=O)c2ccc(C)cc2)CC1,20.6µM*,-21.2%,.,?,.,.
Cc1nc2nc(SCC(=O)NCCCN3CCCC3)nn2c(C)c1Cc1ccccc1Cl,?,27.3%,-19.1%,?,-4.6%,-53.8*
S=C(NCc1ccncc1)Nc1ccc(Br)cc1,-16.1%,?,-9.4%,?,-6.4%,23.1
CC1(C)CC(NC(=O)CCc2ccco2)CC(C)(C)N1,.,-9.0%,.,.,.,.
CCc1ccc(-c2noc(CSc3nnc(-c4ccccc4OC)n3CC)n2)cc1,.,17.2%,.,.,.,.

# Bioassay records deposited in PubChem by National Center for Advancing Translational Sciences (NCATS).
